For test [1], the target named is Nucleoli Translocation, AR (gene 367) (UniProt P10275). Briefly: UPITT_HCI_U2OS_AR_TIF2_Nucleoli_Antagonist: University of Pittsburgh U2OS Androgen Receptor-Transcriptional Intermediary Factor 2 (AR-TIF2) Antagonism High Content Imaging Assay for Nucleoli Translocation (AID 2283997; active = hit-call score of the fitted dose curve at least 0.9, where 1 is the maximum). The procedure, abridged: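 U2OS cells co-expressing red-fluorescent-tagged human AR and green-fluorescent-tagged TIF2, imaged by high-content microscopy for nucleolar red fluorescence. Antagonist mode against DHT; primary screen at 20 uM final (0.2% DMSO).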

The target in test [2] is Ratio of Nucleoli Translocation and Cytoplasm, AR (gene 367) (UniProt P10275). Briefly: UPITT_HCI_U2OS_AR_TIF2_Nucleoli_Cytoplasm_Ratio_Antagonist: University of Pittsburgh U2OS Androgen Receptor-Transcriptional Intermediary Factor 2 (AR-TIF2) Antagonism High Content Imaging Assay for Ratio of Nucleoli Translocation and Cytoplasm (AID 2283999; active = hit-call score of the fitted dose curve at least 0.9, where 1 is the maximum;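 also: antagonists lower the DHT-driven ratio of nucleolar to cytoplasmic red signal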). The method in brief: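 U2OS cells co-expressing RFP-tagged human AR and GFP-tagged TIF2, antagonist mode with DHT as baseline. Nucleolar-to-cytoplasmic red fluorescence ratio imaged by high-content microscopy; final compound 20 uM (0.2% DMSO) primary, 0.195–50 uM (0.5% DMSO) concentration-response.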

The target is the same in test [3]. As to the kind of experiment: UPITT_HCI_U2OS_AR_TIF2_Nucleoli_Cytoplasm_Ratio_Agonist: University of Pittsburgh U2OS Androgen Receptor-Transcriptional Intermediary Factor 2 (AR-TIF2) Agonism High Content Imaging Assay for Ratio of Nucleoli Translocation and Cytoplasm (AID 2284000; active = hit-call score of the fitted dose curve at least 0.9, where 1 is the maximum;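 also: hits raise the red nucleolar to cytoplasm ratio above vehicle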). The procedure, abridged:
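U2OS cells expressing RFP-tagged human AR and GFP-tagged TIF2; high-content imaging ratio of nucleolar to cytoplasmic red fluorescence, fitted as gain of signal vs DMSO. Single point at 20 uM final (0.2% DMSO); concentration-response 0.195-50 uM final (0.5% DMSO).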

Test [4] concerns the target Nucleoli Translocation, AR (gene 367) (UniProt P10275). As to the kind of experiment: UPITT_HCI_U2OS_AR_TIF2_Nucleoli_Agonist: University of Pittsburgh U2OS Androgen Receptor-Transcriptional Intermediary Factor 2 (AR-TIF2) Agonism High Content Imaging Assay for Nucleoli Translocation (AID 2283998; active = hit-call score of the fitted dose curve at least 0.9, where 1 is the maximum). The procedure, abridged:
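RFP-AR / GFP-TIF2 cells; cpds diluted in serum-free medium; single-point screen 20 uM final (0.2% DMSO), actives confirmed in triplicate; conc-response 0.195–50 uM final (0.5% DMSO). Readout: nucleolar red fluorescence, positive direction vs DMSO.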

Test [5] can be described thus: CCTE_Harrill_HTTr_Viability_MCF7: CCTE's 6-hour Cell Viability Assessment for the High-Throughput Transcriptomics (HTTr) Platform, in MCF-7 cells cultured in DMEM + 10% fetal bovine serum, Harrill Lab (AID 2284010). The method in brief:
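MCF-7 cells in DMEM + 10% FBS, 384-well, exposed 6 h to an eight-point dilution series. Membrane integrity scored by high-content imaging of propidium iodide exclusion; bidirectional fit versus DMSO.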

Test [6] can be described thus: CCTE_Harrill_HTTr_Apoptosis_MCF7: CCTE's 6-hour Apoptosis Assessment for the High-Throughput Transcriptomics (HTTr) Platform, in MCF-7 cells cultured in DMEM + 10% fetal bovine serum, Harrill Lab (AID 2284011). The method in brief: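 Read-out: CellEvent Caspase 3/7 Green signal by high content imaging, gain-of-signal indicating apoptosis. MCF-7 cells, DMEM + 10% FBS, eight-point dilution series, 6 h exposure. Curves fitted bidirectionally relative to DMSO negative control.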

The nature of test [7]: CCTE_Harrill_HTTr_CellCount_MCF7: CCTE's Cell Proliferation Assessment for the High-Throughput Transcriptomics (HTTr) Platform, Harrill Lab (AID 2284012; active = hit-call score of the fitted dose curve at least 0.9, where 1 is the maximum;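 also: cells exposed to compound for six hours; intended direction is loss of nuclei count meaning fewer cells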). The method in brief: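 MCF7 cells exposed 6 hours to an eight-point dilution series; Hoechst-stained nuclei counted by high-content imaging. Bidirectional curve fitting against DMSO baseline.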

Each structure is given as a SMILES string. Records with an inconclusive call do not appear. Activity calls are given as the source filed them. The calls were made as follows, unless noted: active = hit-call score of the fitted dose curve at least 0.9, where 1 is the maximum; inactive = score below 0.9.

Ratio of Nucleoli Translocation and Cytoplasm, AR (gene 367), sequence (P10275 whole entry, looked up): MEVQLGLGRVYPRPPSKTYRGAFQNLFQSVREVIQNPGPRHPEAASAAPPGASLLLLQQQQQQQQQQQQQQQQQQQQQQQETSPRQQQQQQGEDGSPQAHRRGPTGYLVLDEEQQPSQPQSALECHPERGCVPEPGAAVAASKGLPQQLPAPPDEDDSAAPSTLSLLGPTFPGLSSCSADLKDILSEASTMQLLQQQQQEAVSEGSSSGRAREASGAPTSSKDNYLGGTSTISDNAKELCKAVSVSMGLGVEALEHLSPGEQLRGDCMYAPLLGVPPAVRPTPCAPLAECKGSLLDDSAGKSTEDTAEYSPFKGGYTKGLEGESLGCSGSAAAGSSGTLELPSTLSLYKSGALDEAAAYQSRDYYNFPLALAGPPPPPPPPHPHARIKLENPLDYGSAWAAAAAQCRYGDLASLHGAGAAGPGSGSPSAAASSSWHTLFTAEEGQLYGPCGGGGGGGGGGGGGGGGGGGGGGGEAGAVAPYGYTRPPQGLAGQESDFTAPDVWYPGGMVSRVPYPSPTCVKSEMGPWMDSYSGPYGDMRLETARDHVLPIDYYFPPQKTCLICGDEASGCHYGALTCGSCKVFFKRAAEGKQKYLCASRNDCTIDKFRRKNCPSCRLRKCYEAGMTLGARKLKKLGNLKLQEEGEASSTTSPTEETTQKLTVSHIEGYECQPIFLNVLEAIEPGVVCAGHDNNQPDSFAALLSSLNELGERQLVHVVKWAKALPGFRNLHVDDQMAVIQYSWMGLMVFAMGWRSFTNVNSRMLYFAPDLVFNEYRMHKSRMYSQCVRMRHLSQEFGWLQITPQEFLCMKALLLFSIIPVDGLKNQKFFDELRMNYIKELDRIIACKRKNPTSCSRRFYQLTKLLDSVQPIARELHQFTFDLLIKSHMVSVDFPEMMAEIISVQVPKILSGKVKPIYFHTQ
Nucleoli Translocation, AR (gene 367), sequence (P10275 whole entry, looked up): as above

Turning to `COc1cc([N+](=O)[O-])ccc1N`, the result in test [1], in test [2] and in test [3] was inactive.

As for `CCCCCCC(C)(C)C(=O)O`, the compound was called inactive in test [1], in test [4], in test [2] and in test [3].

As for `O=C(NO)c1ccccc1`, the result in test [5], in test [6] and in test [7] was inactive.

On to `Cc1cncc(C)c1`, for which the result in test [5], in test [6] and in test [7] was inactive.

As to `c1cnc2c(c1)ccc1cccnc12`, the result in test [5], in test [6] and in test [7] was inactive.

As for `Cc1ccccc1C(OCCN(C)C)c1ccccc1` (stereo not given), the result in test [5], in test [6] and in test [7] was inactive.

As to `CCC(=O)O`, the outcome in test [5], in test [6] and in test [7] was inactive.

Consider `Cc1[nH]nc2c1N=C(c1ccccc1Cl)c1cc([N+](=O)[O-])ccc1N2`, for which the outcome in test [5], in test [6] and in test [7] was inactive.

As to `CCCCCC(C)OC(=O)COc1ccc(Cl)c2cccnc12` (stereo not given), the outcome in test [5], in test [6] and in test [7] was inactive.

Turning to `C=Cc1ccc(O)c(OC)c1`, the outcome in test [5], in test [6] and in test [7] was inactive.

`Nc1ccn([C@@H]2O[C@H](CO)[C@@H](O)C2O)c(=O)n1` (stereo not given in full): the outcome in test [5], in test [6] and in test [7] was inactive.

As for `CC1=CC(=O)c2ccccc2C1=O`, the outcome in test [5], in test [6] and in test [7] was inactive.

Turning to `CCCCCCCCC(C)=O`, the outcome in test [5], in test [6] and in test [7] was inactive.

On to `C[C@]12CC[C@@H]3c4ccc(O)cc4CC[C@H]3[C@@H]1C[C@@H](O)[C@@H]2O`, for which the outcome in test [5], in test [6] and in test [7] was inactive.

Regarding `CC(C)(C)C1CCCCC1O` (stereo not given), the result in test [5], in test [6] and in test [7] was inactive.

For the compound `O=C(O)c1cccc(C(=O)O)n1`, the result in test [5], in test [6] and in test [7] was inactive.

With `COC1=CC(=O)C[C@@H](C)[C@]12Oc1c(Cl)c(OC)cc(OC)c1C2=O`, the outcome in test [5], in test [6] and in test [7] was inactive.

Turning to `CC1CCC(CO)CC1` (stereo not given), the result in test [5], in test [6] and in test [7] was inactive.

With `Cc1cccc2c1ccc1ccccc12`, the outcome in test [5], in test [6] and in test [7] was inactive.

Turning to `CNNCc1ccc(C(=O)NC(C)C)cc1`, the result in test [5], in test [6] and in test [7] was inactive.

With `CCCCCCCCCCCCCCCCCC[N+](C)(C)Cc1ccccc1`, the outcome in test [5], in test [6] and in test [7] was inactive.

For `CC(C)(C)c1ccc(CCC=O)cc1`, the outcome in test [5], in test [6] and in test [7] was inactive.

In the case of `CCCCCCCCCCCCOS(=O)(=O)O`, the result in test [5], in test [6] and in test [7] was inactive.

`O=c1cc(-c2ccccc2)oc2ccc3ccccc3c12`: the result in test [5], in test [6] and in test [7] was inactive.

In the case of `CS(=O)(=O)c1ccc([C@@H](CC2CCCC2)C(=O)Nc2cnccn2)cc1Cl`, the outcome in test [5], in test [6] and in test [7] was inactive.

On to `CCCCCCCCCCCCCCC`, for which the outcome in test [5], in test [6] and in test [7] was inactive.

In the case of `O=C(O)C(=O)O`, the outcome in test [5], in test [6] and in test [7] was inactive.

Take `CC(=O)Nc1ccc(S(N)(=O)=O)cc1`: the result in test [5], in test [6] and in test [7] was inactive.

For the compound `CC(C)(c1ccc(Oc2ccc(N)cc2)cc1)c1ccc(Oc2ccc(N)cc2)cc1`, the outcome in test [5], in test [6] and in test [7] was inactive.

Turning to `CC(C)c1c(C(=O)Nc2ccccc2)c(-c2ccccc2)c(-c2ccc(F)cc2)n1CC[C@@H](O)C[C@@H](O)CC(=O)O`, the result in test [5], in test [6] and in test [7] was inactive.

On to `Nc1ccc(O)c(C(=O)O)c1`, for which the result in test [5] and in test [6] was inactive.

For `Cc1cc(Cc2cc(C)cc(C(C)(C)C)c2O)c(O)c(C(C)(C)C)c1`, the outcome in test [5], in test [6] and in test [7] was inactive.

Take `CCCCC(CC)C(=O)O` (stereo not given): the result in test [5], in test [6] and in test [7] was inactive.

`CC(C)(C)c1ccc(O)c(O)c1`: the result in test [5], in test [6] and in test [7] was inactive.

The AC50 is the concentration giving half of the maximal activity seen. Regarding `CCCCCCCCCCCC[N+](C)(C)Cc1ccccc1`, the AC50 in test [5] was 68.8 µM (active); in test [6] it was 70.8 µM (active); in test [7], 70.3 µM (active).

`Brc1ccc(Oc2ccc(Br)cc2Br)cc1`: the result in test [5], in test [6] and in test [7] was inactive.

For `C[C@]12CC[C@@H]3c4ccc(O)cc4CC[C@H]3[C@@H]1CC[C@@H]2OC(=O)CCC1CCCC1`, the outcome in test [5], in test [6] and in test [7] was inactive.

Regarding `CCCCCCCCCCCC(=O)O`, the result in test [5], in test [6] and in test [7] was inactive.

As for `C=CC(C)(CCC=C(C)C)OC(C)=O` (stereo not given), the result in test [5], in test [6] and in test [7] was inactive.

For the compound `Cn1sccc1=O`, the outcome in test [5], in test [6] and in test [7] was inactive.

The record behind these values is PubChem BioAssay (EPA / NIEHS).
